In PubChem BioAssay:

system: XIP peptide (Xip251-270) binding; experiment: XIP fragment 251-270 binding compounds – biochemical, small-molecule microarray, fluorescence 635/667 nm, 0.1 µg/mL protein, primary screen (AID 1182); conditions: fluorescent protein binding, 635 nm, higher = more signal, called active from +8 up or from −8 down

Composite z-score, inactive:
O=C1c2ccccc2[C@](Cc2ccccc2I)(C(=O)NCc2ccccc2)[C@H](c2ccc(CO)cc2)N1C1CCCCC1 0.353
COc1ccc(C(O)C2C=CC3C(=O)N(C)C(=O)C3N2N2CCCCC2)cc1 (stereo not given) 0.568
C=C1C2CC3C(=C4C(CO[C@@H]4[C@H]4CCCN4S(=O)(=O)c4ccccc4[N+](=O)[O-])C4C(=O)N(C)C(=O)C34)CC2C(=O)N1C (stereo not given in full) 0.253
COCCOC(=O)N1C(=O)[C@@]2(c3cc(C#CC4=CCCCC4)ccc31)[C@H](c1ccc(O)cc1)N1[C@H](c3ccccc3)[C@H](c3ccccc3)OC(=O)[C@H]1[C@@H]2C(=O)Nc1nc2ccccc2s1 0.863
C[C@H]1C2=C3C(CC[C@H]4C(OCc5ccc(F)cc5C(F)(F)F)OC[C@](C)([C@@H]34)N(C(=O)OC(C)(C)C)C2)C(CO)C1CO (stereo not given in full) 0.456
COCCOC(=O)N1C(=O)[C@@]2(c3cc(C#CC4(O)CCCCCC4)ccc31)[C@H](C(=O)N1CCCCCCC1)[C@H]1C(=O)O[C@H](c3ccccc3)[C@H](c3ccccc3)N1[C@@H]2c1ccc(OCCO)cc1 1.72
COCCOC(=O)N1C(=O)[C@@]2(c3cc(C#CC4(O)CCCCCC4)ccc31)[C@H](C(N)=O)[C@H]1C(=O)O[C@H](c3ccccc3)[C@H](c3ccccc3)N1[C@@H]2c1ccccc1OCCO -0.0203
CC(=O)N1Cc2ccccc2C[C@]2(N=C(c3ccc(OCCCO)cc3)O[C@@H]2c2ccccc2)C1=O 1.84
O=C1OCC=C[C@H]2OC34C=CCN(c5ccc(Cl)cc5)C(=O)[C@H]3N(CCCCCO)C(=O)[C@@H]4[C@@H]12 (stereo not given in full) -0.0492
C=C(C(=O)CC[C@H](OC(=O)c1cccnc1)c1cccc(OCCO)c1)C(C)C 0.24
CC(C)C(O)C1C=CC2C(=O)N(C)C(=O)C2N1N(c1ccccc1)c1ccccc1 (stereo not given) 0.618
O=C1O[C@@H](c2ccccc2)[C@@H](c2ccccc2)N2[C@@H](c3ccc(O)cc3)[C@]3(C(=O)Nc4ccccc43)[C@@H](C(=O)Nc3nc4ccccc4s3)[C@H]12 1.03
COC(=O)[C@@]1(Cc2ccc(OC)cc2)[C@H]2c3cc(C(=O)N(C)C)n(Cc4ccccc4)c3C[C@H]2CN1C(=O)c1ccccc1 0.0961
CC1CC/C=C\[C@H]2OC34C=CCN(CCN5CCOCC5)C(=O)[C@H]3N(CCO)C(=O)[C@@H]4C2C(=O)O1 (stereo not given in full) 0.467
COC(=O)[C@]1(CCS(=O)(=O)c2ccccc2)N=C(c2ccc(OCCCO)cc2)O[C@@H]1c1ccccc1CN=[N+]=[N-] 0.867
CC(C)(C)OC(=O)CC[C@]1(C(=O)O)N=C(c2ccc(OCCCO)cc2)O[C@H]1c1ccccc1 -0.0164
O=C1c2ccccc2[C@@]2(Cc3ccccc3N(C3CC3)C2=O)[C@H](c2ccc(CO)cc2)N1C1CCCCC1 -0.241
COCCOC(=O)N1C(=O)[C@@]2(c3ccccc31)[C@H](c1ccc(OCCO)cc1)N1[C@H](c3ccccc3)[C@H](c3ccccc3)OC(=O)[C@H]1[C@@H]2C(=O)Nc1nc2ccccc2s1 1.72
[N-]=[N+]=Nc1ccccc1C[C@@]1(C(=O)O)N=C(c2ccc(OCCCO)cc2)O[C@@H]1c1ccccc1 0.57
CCCNC(=O)[C@@]1(c2ccc([N+](=O)[O-])cc2)CC(=O)N(C2CCCCC2)[C@@H]1c1ccc(CO)cc1I 0.423
COc1ccc([Si](C)(C)[C@H]2[C@H](CCn3cc([C@H](O)c4ccccc4)nn3)O[C@@]3(C(=O)N(Cc4ccc(N5CCOC5=O)cc4)c4ccccc43)[C@@H]2C)cc1 -0.47
COCCCNC(=O)[C@@]1(Sc2ccc(C)cc2)CC(=O)N(Cc2cc(C(F)(F)F)cc(C(F)(F)F)c2)[C@@H]1c1ccc(CO)cc1 0.451
C=CCC(OC(C)=O)[C@@H]1[C@@H](N(Cc2cc3ccccc3o2)C(=O)Cc2ccc(F)cc2)c2cc(OCCCO)ccc2N1C(=O)c1ccc2ccccc2n1 (stereo not given in full) -0.173
CCCCC(=C=CC[C@@H](O)c1ccc(OCCO)cc1)C[C@@H](O)COCc1ccccc1 0.117
O=C1O[C@@H](c2ccccc2)[C@@H](c2ccccc2)N2[C@@H](c3ccc(O)cc3)[C@]3(C(=O)Nc4ccc(C#CCCO)cc43)[C@@H](C(=O)NC[C@H](O)c3ccccc3)[C@H]12 0.437
